Earlier results on 30 molecules are cited in PubChem BioAssay AID977611.

The whole screen tested about 3,900 compounds, of which about 3,900 (100%) were called active. Cut-off not given; nearly all actives show Kd up to about 4200 µM. So high a share suggests a set chosen from earlier hits. The list shows a part of the results. Starred links: 1 amine or outer side, 2 acyl side, 3 side chain; linkers in the order of their positions; H or OH if unused. Where a SMILES comes first, the peptide text is derived from it. Non-standard residues stand in square brackets, D forms with d. Residues, ends and D or L forms follow the SMILES beside them. Peptide text beside a SMILES is read from it. The star is where a group is joined. *: point of attachment. X1 = C[C@@H]1CCCN1*; Orn(CH(NH2)2) = NC(N)NCCC[C@H](N)C(=O)O; Propyl = CCC*

A short description of this series: PubChem AID 977611. The conditions noted are these: PDB protein-ligand complexes, literature Kd.

Turning to `CC[C@H](C)[C@H](NC(=O)[C@H](Cc1cnc[nH]1)NC(=O)[C@H](C)NC(=O)[C@H](CCC(N)=O)NC(=O)[C@@H](NC(=O)[C@H](CCCNC(N)N)NC(=O)[C@H](CC(C)C)NC(=O)[C@H](CC(C)C)NC(=O)[C@H](CO)NC(=O)[C@@H]1CCCN1C(=O)[C@@H](NC(=O)[C@H](CC(N)=O)NC(=O)[C@@H](N)CCCCN)[C@@H](C)CC)C(C)C)C(=O)N[C@@H](CCCNC(N)N)C(=O)N[C@@H](CCCCN)C(=O)N[C@@H](CCCCN)C(=O)N[C@@H](CCSC)C(=O)N[C@H](C(=O)O)C(C)C` (HELM PEPTIDE1{K.N.I.P.S.L.L.[NC(N)NCCC[C@H](N[*:1])C(=O)[*:2]].V.Q.A.H.I.[NC(N)NCCC[C@H](N[*:1])C(=O)[*:2]].K.K.M.V}$$$$V2.0), the Kd (as a rule, the free concentration of one partner at which half of the binding sites on the other are occupied at equilibrium, for simple one-to-one binding) (protein: MYOSIN A TAIL DOMAIN INTERACTING PROTEIN, PDB entry 4aom) was 0.085 µM (active).

With `NC(=O)CC[C@H](NC(=O)CCc1ccc(-c2cc(-c3ccccc3)cs2)cc1)C(=O)N[C@@H](CCC(=O)O)C(N)=O`, the Kd (protein: Macrophage metalloelastase, PDB entry 3tsk) is 0.067 µM (active).

Turning to `CCC(CC)Nc1cc(C)nc(Oc2c(C)cc(C)cc2C)c1C`, the Kd (protein: Corticotropin-releasing factor receptor 1, T4-Lysozyme chimeric construct, PDB entry 4k5y) is 0.0067 µM (active).

On to `C=C/C(C)=C\[C@@]1(C)SC(=O)C(C(C)=O)=C1O`, for which the Kd is 25.6 µM (active) (protein: 3-OXOACYL-[ACYL-CARRIER-PROTEIN] SYNTHASE 1, PDB entry 4c6u) and 25.6 µM (active) (protein: 3-OXOACYL-[ACYL-CARRIER-PROTEIN] SYNTHASE 1, PDB entry 4c6v).

Regarding `C=C/C(C)=C/[C@@]1(C)SC(=O)/C(=C(\O)C(F)(F)F)C1=O`, for the setting “protein: 3-OXOACYL-[ACYL-CARRIER-PROTEIN] SYNTHASE 1, PDB entry 4c73”, the Kd was 12.1 µM (active).

As for `CNc1nc2c(CC[C@H]3O[C@@H](OC)[C@H](OC)[C@@H]3O)c3nc(N)[nH]c(=O)c3cc2[nH]1`, for the setting “protein: tRNA guanine transglycosylase (TGT), PDB entry 4lbu”, the Kd is 0.276 µM (active).

Take `CNc1nc2c(CC[C@H]3O[C@@H](OC)[C@H](O)[C@@H]3O)c3nc(N)[nH]c(=O)c3cc2[nH]1`: the Kd (protein: tRNA guanine transglycosylase (TGT), PDB entry 4leq) was 0.288 µM (active).

Turning to `O=C(O)c1ccc2nsnc2c1`, the dissociation constant (Kd) (protein: Pantothenate synthetase (T2A, E77G mutation), PDB entry 4ddm) is 3500 µM (active).

In the case of `COc1ccc([C@H]2OC[C@H](C)[C@@H]([C@@H](C)[C@@H](OC)[C@@H](C)CCC(=O)[C@H](C)[C@@H](C/C=C/N(C)C=O)OC)O2)cc1`, the Kd (protein: Actin, alpha skeletal muscle, PDB entry 4k43) is 0.132 µM (active).

As to `CC(C)C[C@H](NC(=O)[C@H](Cc1ccc(O)cc1)NC(=O)[C@H](CCC(=O)O)NC(=O)[C@H](CCC(=O)O)NC(=O)[C@H](Cc1c[nH]c2ccccc12)NC(=O)[C@H](CO)NC(=O)[C@@H](NC(=O)[C@H](Cc1ccccc1)NC(=O)[C@@H](NC(=O)[C@@H](N[C@@H](C)O)[C@@H](C)O)C(C)C)[C@@H](C)O)C(=O)N[C@@H](CC(=O)O)C(=O)N[C@@H](Cc1c[nH]c2ccccc12)C(=O)N[C@H](C(N)=O)C(C)C` (H-[X1]VFTSWEEYLDWV-NH2), the Kd (protein: Proprotein convertase subtilisin/kexin type 9, PDB entry 4nmx) is 0.66 µM (active).

In the case of H-DDYLWGLEAGEGISDLFD-OH, for the setting “protein: retinoblastoma (Rb), PDB entry 1n4m”, the dissociation constant Kd was 0.19 µM (active).

In the case of `CC[C@H](C)[C@H](NC(=O)CNC(=O)[C@H](CCC(=O)O)NC(=O)[C@@H](N)CCC(=O)O)C(=O)N[C@@H](Cc1c[nH]c2ccccc12)C(=O)N[C@@H](C)C(=O)O` (H-EEGIWA-OH), the Kd (protein: RIM1? PDZ Domain, PDB entry 1zub) is 0.27 µM (active).

As for `CC1(C)Nc2nc(N)[nH]c(=O)c2N=C1C(=O)NCC(=O)NCCS(=O)(=O)C[C@H]1O[C@@H](n2cnc3c(N)ncnc32)[C@H](O)[C@@H]1O`, the Kd (protein: 2-amino-4-hydroxy-6-hydroxymethyldihydropteridine pyrophosphokinase/dihydropteroate synthase HPPK-DHPS, PDB entry 4pzv) is 2 µM (active).

On to `C[C@H](N)C(=O)N1CCC[C@H]1C(=O)N1CCC[C@H]1C(=O)N[C@@H](CO)C(=O)N[C@@H](CC(N)=O)C(=O)N1CCC[C@H]1C(=O)N1CCC[C@H]1C(=O)N1CCC[C@H]1C(=O)N[C@@H](CCCNC(N)N)C(=O)N1CCC[C@H]1C(=O)N1CCC[C@H]1C` (H-APPSNPPP[Orn(CH(NH2)2)]P-X1), for which the Kd (protein: tandem SH3domains of p47phox, PDB entry 1ov3) is 0.19 µM (active).

For the molecule `CCCOC[C@H](NC(=O)[C@@H](NC(=O)[C@@H]1CCCN1C(=O)[C@@H](NC(=O)[C@@H](NC(C)=O)C(C)C)[C@@H](C)O)C(C)C)C(=O)N[C@H](C(=O)N[C@@H](C)C(N)=O)[C@@H](C)O` (Ac-VTPVS(Propyl)TA-NH2), the Kd (protein: UDP-N-ACETYLGLUCOSAMINE--PEPTIDE N-ACETYLGLUCOSAMINYLTRANSFERASE 110 KDA SUBUNIT, PDB entry 4cdr) was 7.9 µM (active).

`CC(=O)N[C@H](C(=O)N1CCC[C@H]1C(=O)N1CCC[C@H]1C(=O)N1CCC[C@H]1C(=O)N[C@H](C(=O)N1CCC[C@H]1C(=O)N1CCC[C@H]1C(=O)N[C@@H](CCCNC(N)N)C(=O)N[C@@H](CCCNC(N)N)C(=O)N[C@@H](CCCNC(N)N)C(N)=O)C(C)C)C(C)C`: under “protein: Grb2(N-terminal SH3 domain), PDB entry 3gbq”, the Kd is 3.5 µM (active).

In the case of H-VPPPVPPPPS-OH, the dissociation constant (Kd) (protein: Ponsin, PDB entry 2o9v) was 288 µM (active).

With H-GTCVAARTRPVLSY-OH, the Kd (protein: WD REPEAT-CONTAINING PROTEIN 5, WDR5, PDB entry 4cy1) was 0.181 µM (active).

With H-GGRRPYIL-OH, the Kd (protein: Neurotensin Receptor 1 Mutant TM86V Delta-IC3A, PDB entry 3zev) is 0.0023 µM (active).

For `CNC(=O)C[C@@H]1NC(=O)c2csc(n2)-c2ccc(-c3nc(N(CCCCC(=O)O)C(=O)OC4CCC(C(=O)O)CC4)cs3)nc2-c2csc(n2)-c2csc(n2)[C@H]([C@@H](O)c2ccccc2)NC(=O)CNC(=O)c2nc(sc2COC)[C@H](C(C)C)NC(=O)c2nc1sc2C` (stereo partly specified), for the setting “protein: E. coli K-12 Elongation factor Tu 1, PDB entry 3u2q”, the equilibrium dissociation constant (Kd) is 0.006 µM (active).

For the molecule `NCc1csc2ccc(Br)cc12`, the Kd (protein: CATIONIC TRYPSIN, PDB entry 4abf) is 24 µM (active).

On to `NCc1csc2ccccc12`, for which the Kd (protein: CATIONIC TRYPSIN, PDB entry 4abb) is 31 µM (active).

Take `CO[C@H]1O[C@H](CNS(=O)(=O)c2c(C)cc(C)cc2C)[C@@H](O)[C@H](O)[C@@H]1O`: the Kd (protein: FUCOSE-BINDING LECTIN PA-IIL, PDB entry 3zdv) is 3.3 µM (active).

With H-SGRGK(Ac)G-OH, the Kd (protein: ATPase family AAA domain-containing protein 2 ATAD2A bromodomain, PDB entry 4tt2) is 22 µM (active).

Consider `NC(=O)C[C@H](NC(=O)CNC(=O)CNC(=O)[C@H](CCCNC(N)N)NC(=O)CNC(=O)CNC(=O)CNC(=O)CNC(=O)[C@@H](N)CO)C(=O)NCC(=O)NCC(=O)NCC(=O)NCC(=O)NCC(=O)NCC(=O)O` (H-SGGGG[Orn(CH(NH2)2)]GGNGGGGGG-OH), for which the Kd (protein: Outer membrane porin 1a (Ia;b;F)(OmpF), PDB entry 3o0e) is 1.8 µM (active).

Turning to `O=c1[nH]cnc2cc3nc(NCCN4CCOCC4)[nH]c3cc12`, under “protein: Queuine tRNA-ribosyltransferase TGT, PDB entry 4q4r”, the Kd is 0.369 µM (active).

Consider `O=c1[nH]cnc2cc3nc(NCCN4CCCCC4)[nH]c3cc12`, for which, under “protein: Queuine tRNA-ribosyltransferase TGT, PDB entry 4q4p”, the Kd is 0.407 µM (active).

Consider `CNc1nc2cc3nc(N)[nH]c(=O)c3cc2[nH]1`, for which, for the setting “protein: Queuine tRNA-ribosyltransferase TGT, PDB entry 4q4s”, the Kd is 0.112 µM (active).

For `Nc1nc2cc3nc(NCCN4CCCCC4)[nH]c3cc2c(=O)[nH]1`, under “protein: Queuine tRNA-ribosyltransferase TGT, PDB entry 4q4o”, the dissociation constant Kd was 0.0343 µM (active).

Turning to `O=c1[nH]cnc2cc3nc(NCc4cccs4)[nH]c3cc12`, where the note is “protein: Queuine tRNA-ribosyltransferase TGT, PDB entry 4q4q”, the Kd was 1.64 µM (active).
